Pf Dd2 inh = P. falciparum Dd2 growth inhibition | SYBR Green, 72 h; stronger effect = lower value | activity change, % at 10 µM | 2.3% of 94,000 active | AID 1159554; in the data active = activity change below about -80%; inconclusive = no clear call, values can overlap the other calls
C diff HTS = inhibitors of Clostridium difficile growth | growth activity, negative = inhibition, % at 16 µg/mL (by protocol) | Clostridium difficile clinical isolate growth, OD600, 24 h; stronger effect = lower value | 0.25% of 86,000 active;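 active = mean growth activity at or below -80% and every replicate also at or below -80%; inconclusive = mean at or below -80% but some replicate above -80%; inactive = mean growth activity above -80%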
T cruzi growth-1 = T. cruzi proliferation inhibition; T. cruzi beta-gal in NIH3T3, GalScreen luminescence, 90 h; inhibition, % at 8.34 µM; 5.9% of 77,000 active; AID 624255;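 active = mean inhibition above about 93%, with at least 55% of replicates each passing it, limit read from the data, passing the limit was not always enough; inconclusive = only one of those two conditions holds; inactive = neither condition holds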
T cruzi growth-2 = blocks T. cruzi growth in NIH3T3 host cells | inhibition, % at 8.35 µM | T. cruzi beta-gal in NIH3T3, GalScreen luminescence, 90 h | shares compounds with T cruzi growth-1 | 72% of 5,600 active;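 active = mean replicate inhibition above about 95% and at least 55% of replicates individually reaching it, limit read from the data; inconclusive = only one of the two criteria is met; inactive = neither criterion is met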
T cruzi growth-3 = inhibitors of T. cruzi proliferation; 21% of 5,600 active; inhibition, % at 2.09 µM; shares compounds with T cruzi growth-1; T. cruzi beta-gal in NIH3T3, GalScreen luminescence, 90 h;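 active = mean inhibition above about 95%, with at least 55% of replicates also reaching it, limit read from the data; inconclusive = meets just one of the two conditions; inactive = meets neither condition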
NIH3T3 tox = kills mouse NIH/3T3 fibroblasts; shares compounds with T cruzi growth-1; NIH/3T3 viability, CellTiter-Glo ATP luminescence, 90 h; cytotoxicity (signal decrease), % at 8.35 µM; 14% of 5,600 active;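 active = mean signal decrease across replicates above about 35% based on untreated-well scatter, with enough replicates individually passing, limit read from the data; inconclusive = no rule stated though some were filed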
NIH3T3 tox 2 = cytotoxicity in mouse NIH/3T3 fibroblasts; shares compounds with T cruzi growth-1; NIH/3T3 viability, CellTiter-Glo ATP luminescence, 90 h; inhibition, % at 24.9 µM; 56% of 5,600 active; AID 651744;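 active = mean loss of cell viability signal at or above a set limit, and enough replicates individually reaching it; inconclusive = meets only the mean limit or only the replicate share; inactive = meets neither condition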
Of the large screens only hits and unclear results are named; the others gave an inactive call (follow-up assays come after a bar, where shown); ! = a repeat was not active. A selection: hits, their analogues and other compounds. The true share with any hit is near 6.7%.

COCC#Cc1ccc([C@@H]2[C@@H](CO)N3CCCCN(S(=O)(=O)c4ccccc4C)C[C@@H]23)cc1	none
COc1ccc(C#Cc2ccc3c(c2)O[C@H](CN(C)C(=O)Nc2cccc(OC)c2)[C@@H](C)CN([C@@H](C)CO)S3(=O)=O)cc1	Pf Dd2 inh -85, T cruzi growth-1 109 (no result: C diff HTS) | T cruzi growth-2 100 | T cruzi growth-3 110 | NIH3T3 tox inconclusive | NIH3T3 tox 2 inactive
CNC(=O)C[C@H]1CC[C@H]2[C@@H](COc3ccc(NS(=O)(=O)c4cccc(F)c4)cc3C(=O)N2C)O1	none
C[C@@H]1CCCCO[C@H](CN(C)S(=O)(=O)c2ccc(Cl)cc2)[C@@H](C)CN([C@H](C)CO)C(=O)c2cc(NC(=O)C3CCCCC3)ccc2O1	none
C[C@H]1CCCCO[C@@H](CN(C)Cc2ccc(C(F)(F)F)cc2)[C@@H](C)CN([C@@H](C)CO)C(=O)c2cc(NS(=O)(=O)c3ccc(Cl)cc3)ccc2O1	none
C[C@@H]1CN([C@H](C)CO)S(=O)(=O)c2ccc(Br)cc2O[C@@H]1CN(C)S(=O)(=O)c1ccccc1	none (no result: T cruzi growth-1)
Cc1cc(C(=O)Nc2cccc3c2O[C@@H](CN(C)Cc2ccc(Oc4ccccc4)cc2)[C@H](C)CN([C@H](C)CO)C3=O)n(C)n1	T cruzi growth-1 104 | T cruzi growth-2 104 | T cruzi growth-3 inactive | NIH3T3 tox inactive | NIH3T3 tox 2 104
N#Cc1ccc(-c2ccc3c(c2)[C@H]2[C@H](CCN2C(=O)C2CC2)[C@H](CO)N3)cc1	none
O=C(C[C@H]1C[C@H]2c3cc(NC(=O)C4CCC4)ccc3O[C@H]2[C@H](CO)O1)NCc1ccccc1F	none (no result: T cruzi growth-1)
CC(C)CC#Cc1cnc2c(c1)C(=O)N([C@H](C)CO)C[C@H](C)[C@@H](CN(C)C(=O)c1cnccn1)O2	none
CCCNC(=O)N1[C@@H](C#N)[C@H](c2ccc(C#Cc3ccc(F)cc3)cc2)[C@@H]1CO	T cruzi growth-1 103 | T cruzi growth-2 105 | T cruzi growth-3 inactive | NIH3T3 tox inactive | NIH3T3 tox 2 40
C[C@H]1CN([C@@H](C)CO)S(=O)(=O)c2ccc(-c3ccccc3F)cc2O[C@@H]1CN(C)S(C)(=O)=O	none
COc1ccc2c3c([nH]c2c1)[C@H](CO)N(S(C)(=O)=O)CC31CCN(C(=O)c2ccncc2)CC1	none (no result: T cruzi growth-1)
CO[C@H]1CN(C)C(=O)c2cc(NC(=O)C3CCC3)ccc2OC[C@@H](C)N(Cc2cccnc2)C[C@@H]1C	T cruzi growth-1 103 (no result: C diff HTS) | T cruzi growth-2 inactive | T cruzi growth-3 inactive | NIH3T3 tox inactive | NIH3T3 tox 2 inactive
O=C(c1ccccc1)N1[C@H](CO)[C@H](c2ccccc2)C12CN(CCC(F)(F)F)C2	none (no result: T cruzi growth-1)
CCNC(=O)C[C@@H]1CC[C@H]2[C@H](COc3ccc(NC(=O)Cc4ccccc4)cc3C(=O)N2C)O1	none
C[C@@H]1CN([C@@H](C)CO)C(=O)c2cc(NC(=O)CCN3CCOCC3)ccc2O[C@H]1CN(C)S(=O)(=O)c1ccc(Cl)cc1	none
COc1ccc(NC(=O)Nc2ccc3c(c2)C(=O)N([C@H](C)CO)C[C@@H](C)[C@@H](CN(C)Cc2ccc(C(F)(F)F)cc2)OCCCC[C@H](C)O3)cc1	T cruzi growth-1 100 | T cruzi growth-2 inactive | T cruzi growth-3 108 | NIH3T3 tox inactive | NIH3T3 tox 2 inactive
C[C@H](CO)N1C[C@H](C)[C@@H](CN(C)CC2CCOCC2)Oc2cc(C#Cc3ccccc3F)ccc2S1(=O)=O	T cruzi growth-1 122 | T cruzi growth-2 99 | T cruzi growth-3 103 | NIH3T3 tox inactive | NIH3T3 tox 2 43
C[C@@H]1CN([C@@H](C)CO)C(=O)c2cc(C#Cc3ccccc3F)cnc2O[C@H]1CN(C)S(=O)(=O)c1ccccc1F	T cruzi growth-1 108 | T cruzi growth-2 115 | T cruzi growth-3 105 | NIH3T3 tox inactive | NIH3T3 tox 2 68
CCS(=O)(=O)Nc1ccc2c(c1)C(=O)N(C)[C@H]1CC[C@@H](CC(=O)Nc3ccccc3)O[C@@H]1CO2	none
C[C@@H]1CCCCO[C@H](CN(C)C(=O)Nc2ccc3c(c2)OCO3)[C@H](C)CN([C@@H](C)CO)C(=O)c2cc(NS(=O)(=O)c3ccc(Cl)cc3)ccc2O1	T cruzi growth-1 inconclusive | T cruzi growth-2 102 | T cruzi growth-3 inactive | NIH3T3 tox inactive | NIH3T3 tox 2 inactive
N#C[C@@H]1[C@H](c2ccc(C3=CCCCC3)cc2)[C@H](CO)N1C(=O)c1ccccn1	T cruzi growth-1 101 | T cruzi growth-2 100 | T cruzi growth-3 105 | NIH3T3 tox inactive | NIH3T3 tox 2 inactive
CCC(=O)N1CC2(C1)CN(Cc1cccc(Cl)c1)[C@@H](CO)c1c2c2ccc(OC)cc2n1C	none (no result: T cruzi growth-1)
CCC(=O)N1CC[C@H]2[C@@H]1c1cc(-c3ccc(OC)cc3)ccc1N(C)[C@H]2CO	T cruzi growth-1 105 | T cruzi growth-2 108 | T cruzi growth-3 inactive | NIH3T3 tox inactive | NIH3T3 tox 2 inactive
CN1[C@H](C(=O)Nc2ccccc2)[C@@H](CO)[C@@H]2Cn3c(ccc(-c4ccc(F)cc4)c3=O)[C@@H]21	T cruzi growth-1 active (no result: Pf Dd2 inh) | T cruzi growth-2 103 | T cruzi growth-3 inactive | NIH3T3 tox inactive | NIH3T3 tox 2 inactive
CCC(=O)N(C)C[C@H]1Oc2cc(C3=CCCCC3)ccc2S(=O)(=O)N([C@H](C)CO)C[C@@H]1C	none (no result: C diff HTS)
Cc1cc(C(=O)Nc2cccc3c2O[C@@H](CN(C)C(=O)Nc2c(C)noc2C)[C@H](C)CN([C@@H](C)CO)C3=O)n(C)n1	none (no result: C diff HTS)
COc1ccc(NC(=O)N(C)C[C@@H]2OCc3ccccc3-c3c(n(C)c4ccccc34)C(=O)N([C@@H](C)CO)C[C@H]2C)c(OC)c1	none
COc1cccc(C#Cc2ccc3c(c2)O[C@H](CN(C)C(C)=O)[C@H](C)CN([C@@H](C)CO)S3(=O)=O)c1	none
O=C(NCCc1ccccc1)[C@H]1[C@H](CO)[C@H]2Cn3c(cccc3=O)[C@@H]1N2C(=O)C1CCCC1	none
